# Rows were chosen to be rich in hits. Some 18% of all compounds tested hit in one or more screens of this group.
# DT40 TDP1 no CPT: qHTS for Inhibitors of human tyrosyl-DNA phosphodiesterase 1 (TDP1): qHTS in cells in absence of CPT. DT40 Tdp1-/- hTDP1 cells, no CPT, ATP luminescence, 48 h. Potency, µM (highest dose often 46.2 µM), hits mostly inhibitors. actives 15% (n = 420,000); further: nearly all actives have a fitted effect of over 55% in size
#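 Chicken DT40 Tdp1-/- cells complemented with human TDP1, screened without camptothecin (DMSO vehicle only), 400 cells/well. Compounds pin-transferred, cells incubated at 37 °C for at least 48 hr. Growth read as ATP-dependent luminescence (CellTiter-Glo, 30 min at RT).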
# LDHA block: LDHA (human) enzyme inhibition; activity change, % (values are at about 110 or 230 µM); purified LDHA, NADH/diaphorase-resazurin fluorescence; hits give low values; AID 1347041; P00338; actives 0.15% (n = 480,000); in the data active means activity change below about -30%; inconclusive means mostly about -25% to -30%
#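 LDH5 2 nM; NADH 0.06 mM, pyruvate 0.2 mM; 200 mM Tris pH 7.4, EDTA, Tween-20; 5 min RT. Detection: diaphorase 0.133 mg/mL + resazurin 37 µM, fluorescence ex540/em590 at 0 and 20 min; normalized to enzyme-free and DMSO wells.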
# RORg inh: ROR gamma (mouse) transcription inhibition | Drosophila S2 Gal4-RORgamma UAS-luciferase reporter, 20 h | Potency, µM (top dose mostly 53.6 µM), actives largely listed as inhibitors | actives 5.4% (n = 310,000); further: nearly all actives have a fitted effect of over 60% in size
# Target sequence (P51450 whole entry, looked up, the tested form may be a part): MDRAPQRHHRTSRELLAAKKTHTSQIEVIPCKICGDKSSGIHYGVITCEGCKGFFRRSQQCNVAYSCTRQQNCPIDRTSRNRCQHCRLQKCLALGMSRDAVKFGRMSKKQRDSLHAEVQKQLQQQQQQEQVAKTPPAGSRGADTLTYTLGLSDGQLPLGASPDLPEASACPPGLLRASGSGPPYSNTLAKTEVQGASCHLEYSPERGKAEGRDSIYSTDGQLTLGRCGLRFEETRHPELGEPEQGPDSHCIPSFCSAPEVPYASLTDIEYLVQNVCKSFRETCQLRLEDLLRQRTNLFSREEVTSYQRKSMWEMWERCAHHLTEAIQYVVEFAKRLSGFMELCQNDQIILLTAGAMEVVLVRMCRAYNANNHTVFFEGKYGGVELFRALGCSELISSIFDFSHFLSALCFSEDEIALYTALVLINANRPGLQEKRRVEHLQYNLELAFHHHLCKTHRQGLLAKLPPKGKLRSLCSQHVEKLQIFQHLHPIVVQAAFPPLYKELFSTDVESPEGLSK
#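 Using a luciferase readout, inhibitors were identified by reduced reporter activity in Drosophila cells coexpressing a copper-inducible Gal4–ROR gamma fusion and UAS-driven Photinus luciferase, incubated 20 hr after 700 uM copper sulfate.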
# VP16 counter: inhibits Gal4-VP16 luciferase reporter, ROR gamma counter-screen; Drosophila S2 Gal4-VP16 UAS-luciferase, luminescence, 20 h; Potency, µM (titrated, usually from 53.6 µM), hits mostly inhibitors; actives 3.5% (n = 310,000); AID 2546;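 further: Gal4-VP16 expression switched on by copper sulfate through the metallothionein promoter; nearly all actives have a fitted effect of over 50% in size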
# IL-1B inflam inh: blocks inflammasome-driven IL-1 beta release; actives 4.7% (n = 360,000); activity change, % at 57.5 µM; THP-1 LPS/ATP IL-1B secretion, AlphaLISA, 16 h; hits give low values; in the data active means activity change below about -50%; inconclusive means mostly about -30% to -49%
#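 Secreted IL-1B measured by AlphaLISA bead assay after 16 h compound exposure of THP-1 cells; compounds (final up to 57.5 uM) added 1 h before LPS (250 ng/mL) and ATP (1.25 mM) stimulation; lower signal means less secretion.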
# TDP1 cell CPT: DT40-hTDP1 cell growth loss with CPT; chicken DT40 Tdp1-/-;hTDP1 cells + 20 nM CPT, ATP luminescence, 48 h; Potency, µM (titrated, usually from 46.2 µM), hits mostly inhibitors; actives 12% (n = 420,000); AID 686979; further: nearly all actives have a fitted effect of over 55% in size
#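 Cell growth measured by CellTiter-Glo luminescence after a minimum 48 h, 37 C compound exposure with 20 nM CPT in Tdp1-knockout DT40 cells stably expressing hTDP1, seeded 400/well; qHTS titration format.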
# Numbers stand for hits; . = inactive; ? = inconclusive; / = not tested or not shown; [ ] = dose if it differs, or a comment. Unless noted, the call rests on the fitted dose curve; in most records, active means well fitted curve in the direction sought with a large enough effect; inconclusive means small, poorly fitted or top-dose-only effect, or another doubt; inactive means no such curve, though single readings can be large; an effect the other way counts as inactive or inconclusive.
SMILES,DT40 TDP1 no CPT,LDHA block,RORg inh,VP16 counter,IL-1B inflam inh,TDP1 cell CPT
CC(O)(c1ccccc1)c1nc(-c2csc3ccccc23)cs1 (stereo unspecified),?,.,/,/,.,?
C/C(=N\NC(=O)c1nnn(-c2nonc2N)c1-c1ccccc1)c1ccccc1O,1.5µM,.,1.8µM,6.3µM,.,2.3µM
Cc1ccc(NC(=O)Nc2cn(CC(C)C)c(=O)c3ccccc23)cc1N(C)C,23.1µM,.,/,/,/,20.6µM
Cc1ccccc1OCC(=O)Nc1cccc(NC(=O)c2ccco2)c1,?,.,.,.,.,?
CC(C)(C)c1ccc(Oc2ccc(NC(=O)c3ccco3)cn2)cc1,1.6µM,.,?,?,.,1.8µM
Cc1cccc(-c2nnc(SCc3cn4cccc(C)c4n3)o2)c1,/,.,/,/,/,/
CCN(CC)S(=O)(=O)c1cccc(NC(=O)c2cc(-c3cccs3)nn2-c2ccccc2)c1,15µM,.,.,.,.,21µM
Cn1/c(=N/NC(=O)c2cccc(OC(F)F)c2)sc2ccccc21,.,.,10µM,14.1µM,.,?
O=C(CSc1c2c(nc3ccc(Cl)cc13)CCCC2)N1CCN(c2ccc(Cl)cc2)CC1,16µM,.,/,/,/,12µM
COc1ccc(Cn2c(=O)[nH]c3cc(C(=O)N4CCN(Cc5ccccc5)CC4)ccc3c2=O)cc1,18µM,.,?,.,.,16µM
O=C1CS/C(=N/N=C2C3CC4CC(C3)CC2C4)N1,?,.,4.5µM,3.2µM,.,?
CCN(CC)CCCNc1ncnc2c1cnn2-c1ccc(C)c(C)c1,16µM,.,/,/,/,?
Cc1ccc(CNC(=O)c2ccc(NC(=O)Cn3c(C)cc(C)c(C#N)c3=O)cc2)o1,/,.,/,/,/,/
CCC(=O)Nc1sc(C)c(C)c1C#N,/,.,/,/,/,/
CC(C)Oc1cccc(C(=O)Nc2ccc3oc(-c4ccncc4)nc3c2)c1,/,.,/,/,/,/
CSCc1c(C(=O)N2CCCc3ccccc32)oc2ccccc12,?,.,/,/,.,14.6µM
N#Cc1ccccc1COC(=O)C1COc2ccccc2O1 (stereo unspecified),/,.,/,/,/,/
COc1ccc(-c2cc(C(=O)Nc3ccccc3O)c3ccccc3n2)cc1OC,?,.,.,.,.,.
CN(C)c1ccc(-c2nc(NCc3cccnc3)c3ccccc3n2)cc1,4.11µM,/,?,14.1µM,/,3.66µM
COc1ccc(-c2csc(NC(=O)CS(=O)(=O)c3ccccc3)n2)c(OC)c1,?,.,/,/,?,?
O=C(CSCc1ccc(Cl)cc1)Nc1cc([N+](=O)[O-])ccc1O,18µM,.,?,?,?,?
c1cncc(-c2[nH]ncc2CNCc2cccs2)c1,/,.,/,/,/,/
CC1Cc2cc(S(=O)(=O)N3CCN(C)CC3)ccc2N1C(=O)C1CC1 (stereo unspecified),.,.,.,.,.,.
Cc1ccc(Cn2c(-n3nc(C)cc3C)nc3c2c(=O)[nH]c(=O)n3C)cc1,.,.,.,.,.,?
Cc1cc(C)c(/C=C/c2onc(C)c2S(=O)(=O)N2CCC(C(=O)Nc3cccc(C)c3C)CC2)c(C)c1,6.5µM,.,/,/,/,5.2µM
SMILES,DT40 TDP1 no CPT,LDHA block,RORg inh,VP16 counter,IL-1B inflam inh,TDP1 cell CPT
O=C(Cn1ncc2c3ccccc3n(Cc3cccc(Cl)c3)c2c1=O)NCCCN1CCCCC1,.,.,/,/,/,.
O=C(Nc1ccc(Cl)cc1Cl)c1cc(=O)[nH]c2ccc(S(=O)(=O)N3CCOCC3)cc12,/,.,/,/,/,/
CCCC(=O)Nc1sc(Cc2ccccc2)c(C)c1C(N)=O,23.1µM,.,?,.,?,?
CCc1sc(C(C2C(=O)CC(C)(C)CC2=O)C2C(=O)CC(C)(C)CC2=O)cc1[N+](=O)[O-],5.2µM,.,.,?,-248,4.1µM
O=C1CCCC2=C1C(c1ccccc1F)Nc1nonc1N2 (stereo unspecified),/,.,/,/,/,/
Cc1oc2cc(O)ccc2c(=O)c1-c1cnn(-c2ccccc2)c1,?,.,?,.,.,.
O=C(c1cc(-c2ccccc2)on1)N(Cc1ccco1)Cc1ccccc1F,/,.,/,/,/,/
CCOC(=O)C1CCCN(C(=O)Cc2c(C(=O)O)[nH]c3ccccc23)C1 (stereo unspecified),.,.,.,.,.,.
COc1ccc(CCNC(=O)c2cc(C(=O)c3cc(Cl)ccc3O)cn(CCc3ccc(OC)cc3)c2=O)cc1,10.3µM,.,?,.,.,10.3µM
COc1ccccc1OCc1nc2ccccc2n1Cc1ccccc1,16.4µM,.,/,/,/,?
CSc1nncc(=O)[nH]1,23µM,.,.,.,.,?
COc1ccc(N2CCN(Cc3nc4c(c(=O)n(C)c(=O)n4C)n3Cc3ccccc3C)CC2)cc1,16.4µM,.,/,/,.,18.4µM
Cc1cc(C)cc(OCC(=O)Nc2cccc(-c3nnc(-c4ccco4)o3)c2)c1,?,.,.,.[0.365 µM],.,?
Cc1cc(C)c(NC(=O)Nc2ccccc2)c(C)n1,.,.,/,/,.,.
Cc1ccc(-n2c(N)c(C#N)c(-c3ccc(Cl)cc3)c(C#N)c2=O)cc1,.,.,.,.,.,?
CCN(CC)C(=S)SSC(=S)N(CC)CC,0.15µM,.,1.1µM,1µM,-110,0.021µM
CCOc1cc(C(=O)Nc2ccc3nc(Nc4cccc(Cl)c4)cc(C)c3c2)cc(OCC)c1OCC,6.5µM,.,/,/,/,4.6µM
Cc1c(Cl)cccc1NC(=O)NCc1ccccn1,.,.,.,.,?,.
CCn1cc2nc(SCc3cccc(C(F)(F)F)c3)n(CCc3ccccc3)c(=O)c2n1,13µM,.,/,/,/,23.1µM
CCCS(=O)(=O)Nc1cccc(-c2cn3ccc(C)cc3n2)c1,16µM,.,/,/,/,23µM
COc1ccc(C2OC(=O)CC2C(=O)N2CCN(c3cc(Cl)ccc3C)CC2)cc1OC (stereo unspecified),?,.,.,.,.,21µM
O=C(Nc1ccc(Cl)cn1)c1ccc([N+](=O)[O-])o1,15µM,.,?,?,-226,2.3µM
CN(CC(O)COCC(Cl)CCl)S(=O)(=O)O (stereo unspecified),/,.,/,/,/,/
Cc1cc2c(cc1S(=O)(=O)N1CCN(c3cccc(C(F)(F)F)c3)CC1)OCC(=O)N2,?,.,.,.,.,18.4µM
O=C(N/N=C/c1ccccn1)c1cc(-c2ccc(Cl)s2)[nH]n1,16.4µM,.,?,.,.,23.1µM
O=C(NCC1CCN(c2ccc(S(=O)(=O)N3CCOCC3)cc2)CC1)Nc1ccccc1,23.1µM,.,.,.,.,?
Cc1nc2c(C)cccc2cc1C(=O)N/N=C/c1cccnc1,6.5µM,.,.,.,-67,5.2µM

# Screens (PubChem)
